The results in this text go back to PubChem BioAssay (Tox21).

Each structure is given as a SMILES string. Unmarked numbers belong to inactive results. Records with an inconclusive call do not appear. Active and inactive are the calls of the source. Unless noted, calls come from the whole dose curve; as a rule, active = well fitted curve in the direction sought with a large enough effect in the repeat runs; inconclusive = weak or mixed curves; inactive = no such curve, though single readings can be large; an effect the other way counts as inactive or inconclusive.

Test [1] can be described thus: qHTS assay to identify small molecule agonists of the estrogen related receptor (ERR) signaling pathway from Tox21 library (AID 1224849; calls by dose curve; note: nearly all actives have a fitted effect of over 15% in size). As to conditions: ERR reporter cell line, ONE-Glo luciferase, 18 h; at 92.4 µM (top of the series) unless noted. The procedure, abridged: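 ERR reporter cell line (NTP) seeded, rested 6 h at 37 C/5% CO2, then pinned with Tox21 compounds in DMSO. After 18 h at 37 C, ONE-Glo luciferase luminescence was read following 30 min at room temperature.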

Test [2] in a line: qHTS RealTime-Glo MT Cell Viability Assay in HEK293 cells - 32 hour (AID 1224868). Note: top concentration of the series differs between compounds; nearly all actives have a fitted effect of over 50% in size. The procedure, abridged: (§1)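 Nonlytic real-time viability readout: viable cells convert prosubstrate to NanoLuc substrate, giving luminescence proportional to live cell number. HEK293, 600 cells/well, compound added after 5 h, continuous culture at 37 C.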
A general note: qHTS replaces the single test concentration by a dilution series.

Test [3] can be described thus: A CellTox Green Cytotoxicity Assay to monitor cytotoxicity in HEK293 cells - 0 hour (AID 1224869). Note: nearly all actives have a fitted effect of over 50% in size. The procedure, abridged:
(§2)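 HEK293 cells premixed with CellTox Green dye were seeded at 600 cells/well and left 5 h at 37 C/5% CO2 before pin transfer of 23 nL compound in DMSO. Fluorescence from dye bound to dead-cell DNA was read during 40 h treatment.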

Test [4] can be described thus: A CellTox Green Cytotoxicity Assay to monitor cytotoxicity in HEK293 cells - 40 hour (AID 1224871). Note: nearly all actives have a fitted effect of over 45% in size. Note: potency is the fitted concentration of half-maximal effect. The procedure, abridged: as §2
Test [5] can be described thus: qHTS RealTime-Glo MT Cell Viability Assay in HEK293 cells - 16 hour (AID 1224872). Note: top concentration of the series differs between compounds; nearly all actives have a fitted effect of over 50% in size. A digest of the protocol: as §1
Test [6] in a line: qHTS RealTime-Glo MT Cell Viability Assay in HepG2 cells - 8 hour (AID 1224873). Note: nearly all actives have a fitted effect of over 55% in size. A digest of the protocol: (§3)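 HepG2 cells mixed with RealTime-Glo MT reagents (NanoLuc plus cell-permeant prosubstrate) were seeded at 600 cells/well, incubated 5 h at 37 C/5% CO2, then pinned with compounds in DMSO; nonlytic luminescence tracked viability during 40 h treatment.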
Test [7] is described as follows: qHTS RealTime-Glo MT Cell Viability Assay in HEK293 cells - 40 hour (AID 1224874). Note: nearly all actives have a fitted effect of over 50% in size. The note with it: RealTime-Glo luminescence; max response: hits give low values. A digest of the protocol:
(§4)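 HEK293 cells mixed with RealTime-Glo reagents (NanoLuc plus cell-permeant prosubstrate) at 600 cells/well, preincubated 5 h at 37 C/5% CO2, then given 23 nL compound in DMSO. Nonlytic luminescence from viable cells was read at 0, 8, 16, 24, 32 and 40 h.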

A short description of test [8]: A CellTox Green Cytotoxicity Assay to monitor cytotoxicity in HEK293 cells - 24 hour (AID 1224875). Note: nearly all actives have a fitted effect of over 45% in size. The procedure, abridged:
as §2

Test [9] in a line: A CellTox Green Cytotoxicity Assay to monitor cytotoxicity in HepG2 cells - 16 hour (AID 1224876). Note: nearly all actives have a fitted effect of over 45% in size. The procedure, abridged: (§5)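 HepG2 cells were seeded together with the CellTox Green dye at 600 cells/well, left 5 h at 37 C/5% CO2, then given compounds in DMSO. Fluorescence from dye bound to dead-cell DNA was read repeatedly over 40 h of treatment at 37 C.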
The nature of test [10]: qHTS RealTime-Glo MT Cell Viability Assay in HepG2 cells - 32 hour (AID 1224877). Note: nearly all actives have a fitted effect of over 55% in size. The procedure, abridged: (§6)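 Luminescence read-out: viable HepG2 cells reduce a prosubstrate to a NanoLuc substrate, giving a signal proportional to live cell number. Reads taken at 0, 8, 16, 24, 32 and 40 h of compound exposure at 37 C.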
Test [11] in a line: A CellTox Green Cytotoxicity Assay to monitor cytotoxicity in HepG2 cells - 24 hour (AID 1224878). Note: nearly all actives have a fitted effect of over 45% in size. A digest of the protocol: as §5
The nature of test [12]: A CellTox Green Cytotoxicity Assay to monitor cytotoxicity in HepG2 cells - 40 hour (AID 1224879). Note: nearly all actives have a fitted effect of over 40% in size. The procedure, abridged:
as §5

Test [13] is described as follows: qHTS RealTime-Glo MT Cell Viability Assay in HEK293 cells - 0 hour (AID 1224880). A digest of the protocol:
as §4

Test [14] in a line: A CellTox Green Cytotoxicity Assay to monitor cytotoxicity in HEK293 cells - 32 hour (AID 1224881). Note: nearly all actives have a fitted effect of over 40% in size. Note: potency is the fitted concentration of half-maximal effect. The procedure, abridged:
as §2

A short description of test [15]: A CellTox Green Cytotoxicity Assay to monitor cytotoxicity in HepG2 cells - 0 hour (AID 1224882). Note: nearly all actives have a fitted effect of over 35% in size. A digest of the protocol:
as §5

Test [16] in a line: A CellTox Green Cytotoxicity Assay to monitor cytotoxicity in HepG2 cells - 32 hour (AID 1224883). Note: nearly all actives have a fitted effect of over 50% in size. A digest of the protocol: as §5
Test [17] in a line: A CellTox Green Cytotoxicity Assay to monitor cytotoxicity in HEK293 cells - 8 hour (AID 1224884). Note: nearly all actives have a fitted effect of over 35% in size. The procedure, abridged:
as §2

The nature of test [18]: qHTS RealTime-Glo MT Cell Viability Assay in HepG2 cells - 16 hour (AID 1224885). Note: nearly all actives have a fitted effect of over 50% in size. The procedure, abridged: as §6
A short description of test [19]: qHTS RealTime-Glo MT Cell Viability Assay in HepG2 cells - 24 hour (AID 1224867). Note: nearly all actives have a fitted effect of over 50% in size. The procedure, abridged:
as §6

The nature of test [20]: qHTS RealTime-Glo MT Cell Viability Assay in HepG2 cells - 40 hour (AID 1224870). Note: nearly all actives have a fitted effect of over 50% in size. A digest of the protocol:
as §3
% is set by controls: 0 for no effect and ±100 for the full control effect.

`CCC(=O)CC`: in [1], the activity change, positive = activation is 4.37%. Moreover, the Potency entry in test [2], in test [3], in test [4], in test [5], in test [8] and in test [9] was “inactive” each time. For the same compound, the Potency result in test [11], in [12], in test [13], in test [14], in test [15] and in test [16] was “inactive” each time. The Potency result in test [17] was “inactive”. For the same compound, the outcome in test [6], in [10] and in test [18] was inactive. In [7], the max response is 4.81%.

As for `CCCCCCCCCCCCCCC(=O)NC(CO)CCCCCCCCCCCCCC` (stereo unspecified), the call in [19], in [20], in [6], in [10] and in test [18] was inactive. In addition, the Potency result in test [2], in [3], in [4], in test [5], in [8] and in [9] was “inactive” each time. Also, the Potency result in test [11], in test [12], in test [13], in test [14], in test [15] and in [16] was “inactive” each time. The Potency entry in test [17] was “inactive”. For the same compound, in test [7], the max response is 5.76%.

For the compound `O=C(O)CCCCCC(=O)O`, the activity change, positive = activation in [1] was 1.8%. Further, the outcome in test [19], in [20], in test [6], in test [10] and in test [18] was inactive. The Potency result in test [2], in test [3], in [5], in test [9], in test [11] and in [12] was “inactive” throughout. In addition, the Potency result in test [13], in [15] and in test [16] was “inactive” each time. For the same compound, the Potency in test [4] and in test [14] was 22 µM (active) throughout. Further, the max response in [7] is 0.774%.

For the compound `COc1nc(N)nc2nc[nH]c12`, the activity change, positive = activation in [1] is 0.367%. Further, the call in test [19], in test [20], in [6], in test [10] and in test [18] was inactive. The Potency result in [2], in test [4], in [9], in test [11], in test [12] and in test [13] was “inactive” throughout. Further, the Potency result in test [14], in test [16] and in [17] was “inactive” throughout. In addition, the max response in test [7] was -26%.

`Nc1nc(-c2ccccc2)c(Br)c(=O)[nH]1`: the activity change, positive = activation in test [1] is -6.57% [at 42.5 µM]. Besides, the compound was classed as inactive in [19], in [20], in test [10] and in test [18]. Moreover, the Potency entry in [2], in test [4], in test [5], in [8], in test [9] and in test [12] was “inactive” each time. For the same compound, the Potency result in [13], in test [14], in test [16] and in [17] was “inactive” each time. Further, the max response in [7] was -3.06%.

As to `CC(C)C[C@@H]1[C@H](c2ccccc2)OC(=O)N1CCCN1CCCCCC1`, the activity change, positive = activation in [1] was 0.937% [at 42.5 µM]. Moreover, the compound was classed as inactive in test [20], in test [6], in test [10] and in [18]. Moreover, the Potency entry in test [4], in test [8], in test [9], in test [11], in test [12] and in test [13] was “inactive” throughout. Moreover, the Potency entry in [14], in [15], in test [16] and in test [17] was “inactive” each time.

For `CC(N)CCCC(C)(C)O` (stereo unspecified), the result in [19], in test [20], in test [6], in [10] and in test [18] was inactive. The Potency entry in test [2], in [3], in test [4], in test [5], in [8] and in [9] was “inactive” each time. For the same compound, the Potency result in [11], in [12], in test [13], in test [14], in [15] and in test [16] was “inactive” throughout. Further, the Potency entry in [17] was “inactive”. Further, the max response in test [7] is 10%.

As to `CN(C)CCCO[C@@H]1[C@H]2OC(C)(C)O[C@H]2O[C@@H]1C(O)CO` (stereo partly specified), the activity change, positive = activation in test [1] was 6.19% [at 42.5 µM]. The compound was called inactive in test [19], in test [20], in test [6], in [10] and in [18]. The Potency result in test [2], in [3], in test [4], in test [5], in [8] and in test [9] was “inactive” each time. Further, the Potency result in test [11], in test [12], in test [13], in [14], in [15] and in [16] was “inactive” throughout. The Potency result in test [17] is “inactive”. Also, the max response in test [7] is 0.847%.
